# Experimental data published in the supplement of paper PMC12282887.
# ± gives the standard deviation of the averaged measurements.
# Key:
# Experiment in all cases: promoter activity interaction Z-score (Lux/OD deviation from empty-vector control); higher = stronger promoter induction by the compound
# [1] = tested on: E. coli BW25113 acrABp lux reporter
# Procedure, shortened: (§1)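 Reporter strains of E. coli BW25113 grew at 37°C in 40 µl LB Lennox in 384-well plates. Readings of OD600 and luminescence were taken every 30 min over 12 h, integrated over 0–8 h (wild type) or 1–9 h (deletion strains), and wells below 10% of the median growth value were excluded. Scores are Z-transformed residuals of growth-normalised luminescence from a fit against a control.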
# [2] = tested on: E. coli BW25113 ompFp lux reporter
# Procedure, shortened: as §1
# [3] = tested on: E. coli BW25113 robp lux reporter
# Procedure, shortened: as §1
# [4] = tested on: E. coli BW25113 soxSp lux reporter
# Procedure, shortened: as §1
# [5] = tested on: E. coli BW25113 tolCp lux reporter
# Procedure, shortened: as §1
# [6] = 0.038 µg/ml, genetic background: wild type
# [7] = 0.038 µg/ml, genetic background: ΔmarA
# [8] = 0.038 µg/ml, genetic background: Δrob
# [9] = 0.038 µg/ml, genetic background: ΔsoxS
# [10] = 0.076 µg/ml, genetic background: wild type
# [11] = 0.076 µg/ml, genetic background: ΔmarA
# [12] = 0.076 µg/ml, genetic background: Δrob
# [13] = 0.076 µg/ml, genetic background: ΔsoxS
# [14] = 0.15 µg/ml, genetic background: wild type
# [15] = 0.15 µg/ml, genetic background: ΔmarA
# [16] = 0.15 µg/ml, genetic background: Δrob
# [17] = 0.15 µg/ml, genetic background: ΔsoxS
# [18] = 0.3 µg/ml, genetic background: wild type
# [19] = 0.3 µg/ml, genetic background: ΔmarA
# [20] = 0.3 µg/ml, genetic background: Δrob
# [21] = 0.3 µg/ml, genetic background: ΔsoxS
compound,measurement,setting,value
Cc1c(N)nc([C@H](CC(N)=O)NC[C@H](N)C(N)=O)nc1C(=O)N[C@H](C(=O)N[C@H](C)[C@@H](O)[C@H](C)C(=O)N[C@H](C(=O)NCCc1nc(-c2nc(C(=O)NCCC[S+](C)C)cs2)cs1)[C@@H](C)O)[C@@H](OC1OC(CO)C(O)C(O)C1OC1OC(CO)C(O)C(OC(N)=O)C1O)c1cnc[nH]1 (some centres not stated) [Bleomycin],promoter activity interaction Z-score,[1]; [6],-0.161 ± 0.17
same,promoter activity interaction Z-score,[1]; [7],-0.308 ± 0.65
same,promoter activity interaction Z-score,[1]; [8],0.154 ± 0.043
same,promoter activity interaction Z-score,[1]; [9],-0.147 ± 0.084
same,promoter activity interaction Z-score,[1]; [10],0.266 ± 0.09
same,promoter activity interaction Z-score,[1]; [11],0.659 ± 0.35
same,promoter activity interaction Z-score,[1]; [12],0.241 ± 0.055
same,promoter activity interaction Z-score,[1]; [13],0.604 ± 0.2
same,promoter activity interaction Z-score,[1]; [14],0.326 ± 0.0054
same,promoter activity interaction Z-score,[1]; [15],1.11 ± 0.37
same,promoter activity interaction Z-score,[1]; [16],0.351 ± 0.064
same,promoter activity interaction Z-score,[1]; [17],0.996 ± 0.83
same,promoter activity interaction Z-score,[1]; [18],2.43
same,promoter activity interaction Z-score,[2]; [6],-0.37 ± 0.33
same,promoter activity interaction Z-score,[2]; [7],-0.165 ± 0.44
same,promoter activity interaction Z-score,[2]; [8],0.0421 ± 0.23
same,promoter activity interaction Z-score,[2]; [9],-0.165 ± 0.021
same,promoter activity interaction Z-score,[2]; [10],0.414 ± 0.11
same,promoter activity interaction Z-score,[2]; [11],0.695 ± 0.073
same,promoter activity interaction Z-score,[2]; [12],0.642 ± 1
same,promoter activity interaction Z-score,[2]; [13],1.16 ± 0.21
same,promoter activity interaction Z-score,[2]; [14],0.0111 ± 0.27
same,promoter activity interaction Z-score,[2]; [15],1.52 ± 0.35
same,promoter activity interaction Z-score,[2]; [16],1.13 ± 1.2
same,promoter activity interaction Z-score,[2]; [17],0.608 ± 0.26
same,promoter activity interaction Z-score,[2]; [18],1.05
same,promoter activity interaction Z-score,[3]; [6],-0.227 ± 0.48
same,promoter activity interaction Z-score,[3]; [7],-0.244 ± 0.084
same,promoter activity interaction Z-score,[3]; [8],0.0423 ± 0.14
same,promoter activity interaction Z-score,[3]; [9],0.189 ± 0.027
same,promoter activity interaction Z-score,[3]; [10],0.47 ± 0.17
same,promoter activity interaction Z-score,[3]; [11],0.568 ± 0.18
same,promoter activity interaction Z-score,[3]; [12],-0.134 ± 0.47
same,promoter activity interaction Z-score,[3]; [13],0.996 ± 0.081
same,promoter activity interaction Z-score,[3]; [14],-0.644 ± 0.27
same,promoter activity interaction Z-score,[3]; [15],0.509 ± 0.081
same,promoter activity interaction Z-score,[3]; [16],-0.728 ± 0.72
same,promoter activity interaction Z-score,[3]; [17],-0.1 ± 0.21
same,promoter activity interaction Z-score,[3]; [18],0.543 ± 1.9
same,promoter activity interaction Z-score,[3]; [19],0.142
same,promoter activity interaction Z-score,[4]; [6],-0.0441 ± 0.22
same,promoter activity interaction Z-score,[4]; [7],0.0426 ± 0.088
same,promoter activity interaction Z-score,[4]; [8],0.0195 ± 0.2
same,promoter activity interaction Z-score,[4]; [9],0.0402 ± 0.048
same,promoter activity interaction Z-score,[4]; [10],0.138 ± 0.019
same,promoter activity interaction Z-score,[4]; [11],0.214 ± 0.083
same,promoter activity interaction Z-score,[4]; [12],-0.00506 ± 0.02
same,promoter activity interaction Z-score,[4]; [13],0.485 ± 0.32
same,promoter activity interaction Z-score,[4]; [14],-0.0277 ± 0.085
same,promoter activity interaction Z-score,[4]; [15],0.277 ± 0.053
same,promoter activity interaction Z-score,[4]; [16],0.343 ± 0.13
same,promoter activity interaction Z-score,[4]; [17],0.655 ± 0.09
same,promoter activity interaction Z-score,[4]; [18],0.33 ± 0.25
same,promoter activity interaction Z-score,[4]; [19],0.209 ± 0.081
same,promoter activity interaction Z-score,[4]; [20],0.169 ± 0.11
same,promoter activity interaction Z-score,[4]; [21],0.215
same,promoter activity interaction Z-score,[5]; [6],-0.575 ± 0.29
same,promoter activity interaction Z-score,[5]; [7],-0.641 ± 1.1
same,promoter activity interaction Z-score,[5]; [8],-0.352 ± 0.023
same,promoter activity interaction Z-score,[5]; [9],-0.761 ± 0.52
same,promoter activity interaction Z-score,[5]; [10],0.286 ± 0.074
same,promoter activity interaction Z-score,[5]; [11],-0.211 ± 0.3
same,promoter activity interaction Z-score,[5]; [12],-0.79 ± 0.62
same,promoter activity interaction Z-score,[5]; [13],0.828 ± 0.64
same,promoter activity interaction Z-score,[5]; [14],-0.851 ± 0.45
same,promoter activity interaction Z-score,[5]; [15],0.213 ± 1.1
same,promoter activity interaction Z-score,[5]; [16],0.777 ± 1.4
same,promoter activity interaction Z-score,[5]; [17],0.0492 ± 0.52
same,promoter activity interaction Z-score,[5]; [18],0.571 ± 0.23
same,promoter activity interaction Z-score,[5]; [19],0.356
same,promoter activity interaction Z-score,[5]; [20],-0.851 ± 0.56
same,promoter activity interaction Z-score,[5]; [21],1.73 ± 0.26
